Consider eight compounds from PubChem BioAssay (NCI).

Test systems include NCI-H23 lung; NCI-H226 lung; NCI-H322M lung; HOP-62 NSCLC; NCI-H460 lung; HOP-92 NSCLC; NCI-H522 lung; A549/ATCC NSCLC; 786-0 renal; COLO 205 colon; DU-145 prostate; K-562 leukemia; MALME-3M melanoma; MDA-MB-231 breast; RXF 393 renal; SF-268 CNS; SF-295 CNS; SF-539 CNS; M14 melanoma.
What all share (experiment): NCI-60 one-dose screen, 48 h (100 = growth as untreated, 0 = no growth, -100 = all killed)
What all share (settings): 10 µM unless noted

The panel holds about 83,000 compounds, 20% with a hit somewhere; the sample as a whole holds those more often.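 Cells were grown in 96-well plates and exposed to the test compound at a single concentration for 48 hours; results are reported as percent growth, with values below 10 considered active.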 Values without a mark were called inactive. Activity calls are given as the source filed them.

On to `COc1cc(C2CC(c3ccc(Cl)cc3)=NN2c2ccc(Cl)cc2)cc(OC)c1OC` (configuration not stated), for which the growth in the assay with NCI-H23 lung was 97.4%; with NCI-H226 lung it was 88.4%; in the assay on NCI-H322M lung, 91.1%; with HOP-62 NSCLC it was 100%; in the assay on NCI-H460 lung, 97.1%; in the assay on HOP-92 NSCLC, 57.7%. Also, the growth with NCI-H522 lung is 88.9%; in the assay with A549/ATCC NSCLC, 93.9%; in the assay on 786-0 renal, 98.8%; with COLO 205 colon it was 91.4%; in the assay with DU-145 prostate, 106%; with K-562 leukemia it was 93.8%. Also, the growth was 92% with MALME-3M melanoma; 79.8% in the assay on MDA-MB-231 breast; 89.6% in the assay on RXF 393 renal; 90.6% in the assay on SF-268 CNS; 95.3% in the assay on SF-295 CNS; 93.9% in the assay with SF-539 CNS. For the same compound, the growth in the assay with M14 melanoma was 90.3%.

`COc1ccc(-c2nc(N)ncc2Oc2ccccc2OC)c(O)c1`: the growth in the assay with NCI-H23 lung was 38.8%; in the assay with NCI-H226 lung, 73.5%; in the assay on NCI-H322M lung it was 50.5%; with HOP-62 NSCLC it was 27.9%; in the assay on NCI-H460 lung, 16.4%; in the assay on HOP-92 NSCLC, 49.2%. Besides, the growth in the assay with NCI-H522 lung was 28.7%; in the assay with A549/ATCC NSCLC, 35.7%; in the assay with 786-0 renal it was 37%; with COLO 205 colon, 2.73% (active); in the assay on DU-145 prostate it was 34.9%; in the assay with K-562 leukemia it was 12.2%. In addition, the growth is 48% in the assay with MALME-3M melanoma; 51.9% in the assay on MDA-MB-231 breast; 46.3% in the assay on SF-268 CNS; -0.599% (active) with SF-295 CNS; 8.99% (active) in the assay with SF-539 CNS; 12.5% with M14 melanoma.

In the case of `Cc1cccc(NC(=O)[C@@H]2c3ccccc3C(=O)N(c3ccc(Cl)cc3)[C@H]2c2ccc(Cl)cc2)n1`, the growth in the assay on NCI-H23 lung is 57.9%; in the assay with NCI-H226 lung it was 55.1%; in the assay with NCI-H322M lung, 80.8%; in the assay with HOP-62 NSCLC it was 53.1%; in the assay with NCI-H460 lung it was 52.5%; in the assay with HOP-92 NSCLC, 42%. For the same compound, the growth in the assay with NCI-H522 lung was 38.7%; in the assay on A549/ATCC NSCLC, 23.6%; in the assay with 786-0 renal, 61.2%; in the assay on COLO 205 colon it was 30.7%; in the assay with DU-145 prostate it was 79.8%; with K-562 leukemia, 47.7%. Further, the growth in the assay with MALME-3M melanoma was 61.1%; with MDA-MB-231 breast it was 32.1%; in the assay on SF-268 CNS, 62.8%; with SF-295 CNS, 24.1%; in the assay on SF-539 CNS, 71%; in the assay on M14 melanoma, 45.8%.

In the case of `Cc1cc(N2CCCC2)nc(N(CCCNc2ccnc3cc(Cl)ccc23)Cc2ccc3c(c2)OCO3)n1`, the growth with NCI-H23 lung is 20.9%; in the assay with NCI-H226 lung, 50.4%; in the assay on NCI-H322M lung, 8.23% (active); in the assay with HOP-62 NSCLC it was -17.4% (active); with NCI-H460 lung, 5.83% (active); in the assay with HOP-92 NSCLC, -36% (active). The growth with NCI-H522 lung was -28.1% (active); in the assay with A549/ATCC NSCLC, 13.2%; with 786-0 renal, -88.8% (active); in the assay on COLO 205 colon, -73.8% (active); in the assay on DU-145 prostate, 27.9%; in the assay with K-562 leukemia, -15.4% (active). Besides, the growth is -76.9% (active) in the assay on MALME-3M melanoma; 4.2% (active) with MDA-MB-231 breast; -66.1% (active) in the assay with RXF 393 renal; 31.2% in the assay with SF-268 CNS; -62% (active) in the assay on SF-295 CNS; -90.5% (active) in the assay on SF-539 CNS. Moreover, in the assay on M14 melanoma, the growth was -83.4% (active).

On to `COc1ccc2nc3cc(Cl)ccc3c(Nc3ccc(N(C)C)cc3)c2c1`, for which the growth in the assay with NCI-H23 lung is 91.9%; in the assay on NCI-H226 lung, 83.5%; in the assay with NCI-H322M lung, 109%; with HOP-62 NSCLC, 89.9%; in the assay with NCI-H460 lung it was 70.6%; with HOP-92 NSCLC, 76.3%. Further, the growth is 86.6% with NCI-H522 lung; 69.3% with A549/ATCC NSCLC; 96.9% in the assay with 786-0 renal; 84.6% in the assay with COLO 205 colon; 91% with DU-145 prostate; 80.2% in the assay with K-562 leukemia. The growth is 106% with MALME-3M melanoma; 89.8% in the assay with MDA-MB-231 breast; 94.5% with SF-268 CNS; 86.8% in the assay with SF-295 CNS; 95.1% with SF-539 CNS; 98.2% in the assay with M14 melanoma.

`COc1cc(-c2nc(C(=O)NCC(=O)O)nn2-c2ccc(Cl)cc2)cc(OC)c1OC`: the growth was 97.5% with NCI-H23 lung; 87.1% in the assay on NCI-H226 lung; 102% in the assay on NCI-H322M lung; 104% with HOP-62 NSCLC; 110% in the assay on NCI-H460 lung; 106% with HOP-92 NSCLC. For the same compound, the growth with NCI-H522 lung was 97.1%; in the assay on A549/ATCC NSCLC, 96.6%; with 786-0 renal it was 103%; in the assay with COLO 205 colon it was 108%; with DU-145 prostate, 111%; in the assay with K-562 leukemia it was 89.4%. Besides, the growth with MALME-3M melanoma is 111%; in the assay on MDA-MB-231 breast it was 106%; in the assay on SF-268 CNS, 108%; in the assay on SF-295 CNS, 95.2%; in the assay with SF-539 CNS, 102%; with M14 melanoma, 98.5%.

Consider `COc1cc2c(cc1OCCCCCCN1CCN(c3ncnc4ccccc34)CC1)N=CC1CCCN1C2=O` (configuration not stated), for which the growth was -26.1% (active) in the assay on NCI-H23 lung; -54.9% (active) in the assay with NCI-H226 lung; -2.96% (active) in the assay with NCI-H322M lung; -25.9% (active) with HOP-62 NSCLC; 3.48% (active) in the assay with NCI-H460 lung; -21.7% (active) in the assay with HOP-92 NSCLC. The growth in the assay on NCI-H522 lung is -55.2% (active); with A549/ATCC NSCLC it was 1.08% (active); in the assay on 786-0 renal, -10.3% (active); in the assay on COLO 205 colon, -57.1% (active); in the assay on DU-145 prostate, 4.65% (active); with K-562 leukemia, -15.9% (active). Besides, the growth is -65.9% (active) in the assay with MALME-3M melanoma; -29.1% (active) in the assay on MDA-MB-231 breast; -2.27% (active) in the assay on SF-268 CNS; -45.5% (active) in the assay on SF-295 CNS; -56.3% (active) with SF-539 CNS; -85.5% (active) in the assay with M14 melanoma.

As to `CC(C)=CCc1cc2c(cc1O)C1=C(C(=O)C3=C(C1=O)S(=O)(=O)CCN3)C(C=C(C)C)O2` (configuration not stated), the growth in the assay with NCI-H23 lung is -35.9% (active); in the assay with NCI-H226 lung it was -54.1% (active); with NCI-H322M lung it was -76.2% (active); in the assay with HOP-62 NSCLC it was -52.7% (active); with NCI-H460 lung, -50.4% (active); in the assay on HOP-92 NSCLC it was -11.7% (active). Further, the growth is -50.8% (active) in the assay with NCI-H522 lung; -42.4% (active) with A549/ATCC NSCLC; -12.3% (active) in the assay on 786-0 renal; -69.8% (active) in the assay on COLO 205 colon; -97.1% (active) in the assay with DU-145 prostate; 0.919% (active) in the assay with K-562 leukemia. In addition, the growth was -96.1% (active) in the assay with MALME-3M melanoma; 1.47% (active) in the assay with MDA-MB-231 breast; -76.2% (active) in the assay on RXF 393 renal; -0.0427% (active) in the assay on SF-268 CNS; -65.9% (active) in the assay with SF-295 CNS; -100% (active) in the assay with SF-539 CNS. Also, the growth with M14 melanoma is -89.1% (active).
